MITF inh: blocks human microphthalmia-associated transcription factor | O75030 | AlphaScreen MITF homodimerization, bead proximity signal | inhibition, % at 2.6 µM | 0.91% of 650,000 active | AID 1259374; in the data active = inhibition above about 50%
TEAD-YAP block: TEAD-YAP interaction inhibition; HEK-TIYL cells, TEAD-Gal4/YAP UAS-luciferase luminescence; inhibition, % at 9.12 µM; 1.4% of 640,000 active; AID 1259422; in the data active = inhibition above about 32%
GPR151 ag: activates the human receptor GPR151. Q8TDV0. activation, % at 11.2 µM. 1% of 650,000 active. PathHunter beta-arrestin GPR151 cells, luminescence; in the data active = activation above about 4.9%
FBW7 act: activators of human E3 ligase FBW7. normalized activity (activation), % at 26.1 µM. AlphaScreen FBW7–phospho-cyclin E peptide binding, activator screen. 0.13% of 650,000 active; in the data active = normalized activity above about 1.9%;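 also: purified mutant Fbw7 with reduced substrate affinity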
Target sequence (Q969H0 whole entry, looked up): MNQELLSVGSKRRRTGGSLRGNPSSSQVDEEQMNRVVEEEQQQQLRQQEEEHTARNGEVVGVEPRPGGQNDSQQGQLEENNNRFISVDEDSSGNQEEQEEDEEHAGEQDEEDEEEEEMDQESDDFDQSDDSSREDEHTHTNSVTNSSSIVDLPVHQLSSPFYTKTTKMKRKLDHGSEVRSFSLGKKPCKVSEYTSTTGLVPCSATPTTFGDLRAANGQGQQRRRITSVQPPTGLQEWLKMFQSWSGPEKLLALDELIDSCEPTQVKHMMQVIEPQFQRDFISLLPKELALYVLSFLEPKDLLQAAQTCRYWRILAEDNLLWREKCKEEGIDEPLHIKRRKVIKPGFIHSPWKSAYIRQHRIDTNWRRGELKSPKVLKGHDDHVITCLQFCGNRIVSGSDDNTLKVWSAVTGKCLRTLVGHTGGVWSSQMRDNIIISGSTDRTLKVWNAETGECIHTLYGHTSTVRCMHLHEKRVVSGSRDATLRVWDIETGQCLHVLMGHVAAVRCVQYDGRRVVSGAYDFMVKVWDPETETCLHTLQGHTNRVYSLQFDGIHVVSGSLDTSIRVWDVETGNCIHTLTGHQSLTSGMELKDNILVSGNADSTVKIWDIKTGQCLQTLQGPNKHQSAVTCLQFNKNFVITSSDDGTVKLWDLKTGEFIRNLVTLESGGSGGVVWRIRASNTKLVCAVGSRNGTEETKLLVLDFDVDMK
GPR151 conf act: confirmation of human GPR151 activators. activation, % at 11.2 µM. shares compounds with GPR151 ag. 6,700 tested, under 10 active. AID 1508609. GPR151 PathHunter beta-arrestin cells, luminescence, 90 min; % of EA-reagent control over plate median;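 active = mean percent activation across replicates above the confirmation screen cutoff of 4.91%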
GPR119 ag: GPR119 activation, counter-screen for GPR151 activators; shares compounds with GPR151 ag; GPR119 PathHunter beta-arrestin cells, luminescence, 90 min; 0 = compound-well median, 100 = enzyme-acceptor control; activation, % at 11.2 µM; 0.3% of 6,700 active; AID 1508611;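 active = mean percent activation in the counterscreen above 29.09%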;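 also: counterscreen on off-target GPR119 to flag nonselective hits from the GPR151 activator screen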
Of the large screens only hits and unclear results are named; the others gave an inactive call (follow-up assays come after a bar, where shown). Compounds with a hit are over-represented: about 3.5% of the library has one in this group of screens.

Clc1ccc2nc(CSc3nncn3-c3ccccc3)cn2c1	GPR151 ag 5.1 | GPR151 conf act inactive | GPR119 ag inactive
Cc1ccc2c(c1)-c1c(cnn1CC(=O)NC1CC1)CO2	GPR151 ag 6.1 | GPR151 conf act inactive | GPR119 ag inactive
CC(NC(=O)C12CC3CC(CC(C3)C1)C2)C(=O)N1CCOCC1 (stereo not drawn)	GPR151 ag 5.0 | GPR151 conf act inactive | GPR119 ag inactive
Cc1ccccc1NC(=O)C1CCC(C)(C(=O)O)C1(C)C (stereo not drawn)	GPR151 ag 5.1 | GPR151 conf act inactive | GPR119 ag inactive
CSc1ccc(CN2CCC(O)CC2)cc1	none
CN1CCN(CCCOc2cccc(C(C)(C)C)c2)CC1	none
CCNC(=O)/C(=C\c1ccc(OC)cc1)NC(=O)c1ccc(Br)cc1	GPR151 ag 5.1 | GPR151 conf act inactive | GPR119 ag inactive
CN1CCN(C2=NC(=O)/C(=C\c3ccc(Br)cc3)S2)CC1	none
COc1ccccc1CNC(=O)CN(c1cc(Cl)ccc1Cl)S(C)(=O)=O	none
CCOc1ccc(-n2c(C)nc3cc(C(=O)NCc4ccc(C)cc4)ccc32)cc1	GPR151 ag 5.3 | GPR151 conf act inactive | GPR119 ag inactive
CO[C@@H]1COC(=O)[C@H](COCc2ccccc2)NC(=O)C/C=C/[C@@H](C)[C@H](OC)COC(=O)[C@H](C)NC(=O)C/C=C/C1C (stereo partly drawn)	GPR151 ag 4.9 (no result: TEAD-YAP block) | GPR151 conf act inactive | GPR119 ag inactive
CC/C(C)=N\NC(=O)c1ccc(N)cc1	none
CSc1ccc(C=C2C(=O)c3ccccc3C2=O)cc1	none
Cc1ccc(O)c(NC(=O)c2cc3ncc(Br)cn3n2)c1	none
O=C(c1ccc(F)cc1)N(Cc1cccnc1)Cc1cc2ccccc2[nH]c1=O	GPR151 ag 7.0 | GPR151 conf act inactive | GPR119 ag inactive
CCCCC(Sc1nc2ccccc2c2nc(-c3ccccc3OC)nn12)C(=O)OCC (stereo not drawn)	GPR151 ag 5.4 | GPR151 conf act inactive | GPR119 ag inactive
COc1ccc(CCNS(=O)(=O)c2ccc(S(=O)(=O)N3CCOCC3)cc2)cc1	GPR151 ag 5.6 | GPR151 conf act inactive | GPR119 ag inactive
Cc1ccc(-c2ccccc2NC(=O)CSc2nnc3c(n2)-c2cccc4cccc-3c24)o1	none
C[C@@H](OCc1ccccc1)[C@@H]1NC(=O)[C@H]2CN(C(=O)c3cc(F)c(F)cc3F)CCN2C1=O	none
Cc1ccc(-n2nc3c(c2NC(=O)c2c(F)cccc2F)CS(=O)(=O)C3)cc1	none
CC(C)C1N=C2c3ccccc3N=C(SCC(=O)NCCc3ccccc3)N2C1=O (stereo not drawn)	GPR151 ag 5.8 | GPR151 conf act inactive | GPR119 ag inactive
O=C(NCc1ccccc1F)c1ccco1	none
O=C(Nc1cccc(-c2ccc(F)cc2)c1)C1CCCN(C(=O)c2cscn2)C1 (stereo not drawn)	GPR151 ag 16.7 | GPR151 conf act inactive | GPR119 ag inactive
CN1CCN(c2ccc(-c3nc(C(=O)Nc4ccc(N5CCOCC5)cc4)cs3)cc2)CC1	none
Cc1ccccc1CN1CCN(Cc2ccn[nH]2)CC1CCO (stereo not drawn)	GPR151 ag 6.0 | GPR151 conf act inactive | GPR119 ag inactive
COc1ccc(CCNc2nc(-c3ccccc3)nc3c2ncn3-c2ccsc2)cc1	none
COc1ccc(OC)c(C2NC(C(=O)O)C3C(=O)N(c4cccc(C(=O)O)c4)C(=O)C23)c1 (stereo not drawn)	GPR151 ag 5.0 | GPR151 conf act inactive | GPR119 ag inactive
C(=N\Nc1ccccc1)/c1ccc2c(c1)OCCO2	GPR151 ag 5.3 | GPR151 conf act inactive | GPR119 ag inactive
CCCSc1nnc2c(n1)OC(c1ccc(SC)cc1)Nc1ccccc1-2 (stereo not drawn)	GPR151 ag 5.6 | GPR151 conf act inactive | GPR119 ag inactive
C#CCOc1ccc2c(c1)c(C(=O)OCC)c(C)n2C	none
Clc1cccc(OCCN2CCNCC2)c1	none
O=C(N1CCCCC1)C12CC3CC(C1)CC(c1ccc([N+](=O)[O-])cc1)(C3)C2	GPR151 ag 6.8 | GPR151 conf act inactive | GPR119 ag inactive
O=[N+]([O-])c1ccc(C2Nc3ccccc3S(=O)(=O)N2Cc2ccccc2)cc1 (stereo not drawn)	GPR151 ag 6.7 | GPR151 conf act inactive | GPR119 ag inactive
CCOc1cc(CN2CCN(Cc3cc(OC)c(OC)cc3OC)CC2)ccc1OC	none
COc1ccc(CN2CCN(Cc3cccs3)C(CCO)C2)c(O)c1 (stereo not drawn)	GPR151 ag 5.1 | GPR151 conf act inactive | GPR119 ag inactive
CCOc1ccc(-c2nc3s/c(=C\c4ccccc4F)c(=O)n3n2)cc1	GPR151 ag 11 | GPR151 conf act inactive | GPR119 ag inactive
C[C@@H](OCc1ccccc1)[C@@H]1NC(=O)[C@H]2CN(C(=O)c3cc(F)ccc3F)CCN2C1=O	GPR151 ag 8.9 | GPR151 conf act inactive | GPR119 ag inactive
CC(NS(C)(=O)=O)c1ccccc1 (stereo not drawn)	GPR151 ag 6.3 | GPR151 conf act inactive | GPR119 ag inactive
OCCN1CCN(c2cc(-c3ccccc3)nc(-c3ccccn3)n2)CC1	none
CC1CCCC(C)N1NC(=S)Nc1ccccc1 (stereo not drawn)	GPR151 ag 4.9 | GPR151 conf act inactive | GPR119 ag inactive
CC1(CC(=O)N/N=C/c2cccc(OC3CSC3)c2)OCCO1	GPR151 ag 5.9 | GPR151 conf act inactive | GPR119 ag inactive
CCCOc1ccc(/C=N/NC(=O)C(=O)NC2CCCCC2)cc1OCC	none
COc1ccc(C(=O)Nc2cccc(C(=O)N3CCCC3)c2)cc1	GPR151 ag 39 | GPR151 conf act inactive | GPR119 ag inactive
Cc1cc(OCC(=O)Nc2cc(C(F)(F)F)ccc2Cl)ccc1C(C)C	none
COc1ccc(OC)c(NC(=O)c2cc3n(n2)C(C(F)(F)F)CC(c2ccc(Cl)cc2)N3)c1 (stereo not drawn)	none
COc1cc(CNc2ccc3ncc(-c4cccnc4)n3n2)cc(OC)c1OC	GPR151 ag 7.8 | GPR151 conf act inactive | GPR119 ag inactive
O=C(COc1ccc(Cl)cc1Br)N/N=C/c1cc([N+](=O)[O-])ccc1O	GPR151 ag 5.1 | GPR151 conf act inactive | GPR119 ag inactive
O=C(NCCCO)c1ccc(/C=N/O)nc1	none
Cc1cc(C(C)(C)C)ccc1OCCCNCCN	none
CCCCOc1ccc(C(=O)N(c2ccc(C)cc2)C2C=CS(=O)(=O)C2)cc1 (stereo not drawn)	none
CC1=C(C)SC(=C(C#N)c2nnc(N3CCOCC3)n2-c2ccccc2)S1	GPR151 ag 5.4 | GPR151 conf act inactive | GPR119 ag inactive
COC(=O)CSc1nnc(CNC(=O)c2cccc(F)c2)n1C	GPR151 ag 5.2 | GPR151 conf act inactive | GPR119 ag inactive
